# Bioassay records deposited in PubChem BioAssay by several laboratories.
# Sampled rows, rich in hits. Any-hit rate of the full collection: about 2.8%.
# SENP8 block-1 – SENP8 protease inhibition. Q96LD8. AID 2540. inhibition, % at 10 µM. purified SENP8, Z-RLRGG-aminoluciferin cleavage, luminescence. 330,000 tested, 1.2% active; in the data active = inhibition above about 50%
# Target sequence (Q96LD8 whole entry, looked up): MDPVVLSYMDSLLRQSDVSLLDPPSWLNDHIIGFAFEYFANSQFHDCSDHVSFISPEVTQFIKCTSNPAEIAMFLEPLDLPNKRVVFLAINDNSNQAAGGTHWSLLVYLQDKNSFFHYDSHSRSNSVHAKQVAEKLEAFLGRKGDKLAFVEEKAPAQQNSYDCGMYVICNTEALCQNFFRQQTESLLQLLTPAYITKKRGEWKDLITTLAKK
# SENP7 block – SENP7 protease inhibition; recombinant SENP7, Z-RLRGG-aminoluciferin luminescence, 40 min; inhibition, % at 5 µM; 330,000 tested, 1.5% active; AID 434973;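 active = inhibition above about 50% at the single test dose, limit read from the data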;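 also: plate controls were DMSO with enzyme for no effect and no enzyme buffer wells for full effect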
# SENP8 block-2 – SENP8 (human) protease inhibition; Q96LD8; recombinant SENP8, Nedd8 substrate fluorescence; inhibition, % at 20 µM; 360,000 tested, 0.64% active; in the data active = inhibition mostly above about 40%, no sharp cut-off; inactive = mostly below about 27%
# SENP6 inh – SENP6 protease inhibition; 330,000 tested, 1.8% active; Recombinant SENP6 catalytic domain, aminoluciferin luminescence; inhibition, % at 10 µM; AID 2599; Q9GZR1;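 active = inhibition above about 50% at the single tested dose, limit read from the data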;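 also: plate controls were DMSO wells with enzyme for no effect and DMSO wells lacking enzyme for full effect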
# HSP90 refold inh – HSP90 refolding inhibition in rabbit reticulocyte lysate | luciferase refolding luminescence, 3 h | inhibition, % at 5.6 µM | 290,000 tested, 0.91% active | AID 1789;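 active = inhibition above the screen-wide mean plus 3 SD, computed separately per campaign, cut at about 16% in these data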;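 also: 0% = DMSO wells and 100% = 60 µM geldanamycin wells; inhibitors lower the luminescence because luciferase stays unfolded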
# Platelet DG rel – platelet dense granule release activity | human platelet-rich plasma, SFLLRN dense granule ATP release, luminescence | inhibition, %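 (compounds screened at 7.5 µM in platelet-rich plasma)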 | 300,000 tested, 0.22% active | AID 1663;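 active = mean replicate score, as percent of positive control, at or above 50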
# SENP8 confirm – confirmation of human SENP8 protease inhibitors. shares compounds with SENP7 block. Recombinant SENP8, Z-RLRGG-aminoluciferin luminescence, 60 min. inhibition, % at 12.5 µM. 6,200 tested, 40% active. AID 488912;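 active = mean inhibition across replicates above about 50%, limit read from the data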
# SENP6 confirm – confirmation of human SENP6 protease inhibitors | shares compounds with SENP7 block | recombinant SENP6, Z-RLRGG-aminoluciferin luminescence | inhibition, % at 12.5 µM | 6,200 tested, 58% active
# SENP7 confirm – human SENP7 inhibition, confirmed; shares compounds with SENP7 block; recombinant SENP7, Z-RLRGG-aminoluciferin luminescence, 40 min; inhibition, % at 12.5 µM; 6,200 tested, 69% active
# Casp3 SENP sel – selectivity test for SENP inhibitors: human caspase-3 inhibition | shares compounds with SENP7 block | purified caspase-3, Z-DEVD-aminoluciferin luminescence, 60 min | inhibition, % at 12.5 µM | 6,200 tested, 60% active | AID 488918;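 active = mean inhibition above about 50%, limit read from the data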;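 also: plate controls were enzyme with DMSO for no effect and wells without caspase-3 for full effect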
# Target sequence (P42574 28-227 limits assumed): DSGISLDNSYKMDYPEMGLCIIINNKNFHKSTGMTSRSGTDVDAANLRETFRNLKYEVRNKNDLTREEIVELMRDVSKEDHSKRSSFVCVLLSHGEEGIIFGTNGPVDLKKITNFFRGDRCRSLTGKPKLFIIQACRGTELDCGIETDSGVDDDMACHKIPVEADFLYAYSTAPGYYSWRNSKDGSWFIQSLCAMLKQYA
# SENP luc ctr – counter-screen for SENP inhibitors: luminescence interference. 6,200 tested, 39% active. Pre-incubated SENP8/Z-RLRGG-aminoluciferin, luciferase luminescence interference. inhibition, % at 12.5 µM. shares compounds with SENP7 block;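 active = mean inhibition above about 50% when retested at one dose, limit read from the data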;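 also: plate controls were DMSO wells with completed reaction for no effect and substrate without enzyme for full effect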
# * marks the source's active call; other numbers are inactive results; i = inactive; nt = no result given.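 The calls were made as follows, unless noted: active = mean inhibition above about 50% in the one-dose retest (limit read from the data); inactive = the rest.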
SMILES,SENP8 block-1,SENP7 block,SENP8 block-2,SENP6 inh,HSP90 refold inh,Platelet DG rel,SENP8 confirm,SENP6 confirm,SENP7 confirm,Casp3 SENP sel,SENP luc ctr
OC(c1cc(Cl)cc(Cl)c1)c1ncc(-c2ccccc2F)[nH]1 (stereo not given),nt,nt,5,nt,nt,nt,nt,nt,nt,nt,nt
COc1cccc(NC(=O)NC2CCCCCCC2)c1,-2,-16,15,-8,1,-8,nt,nt,nt,nt,nt
COc1ccccc1NC(=O)/C(=C\c1cccnc1)NC(=O)c1ccc(C)cc1,3,-1,10,-3,-1,-7,nt,nt,nt,nt,nt
N/C(=N\OC(=O)COc1ccc2ccccc2c1)c1ccncc1,-13,-4,-4,-25,3,-4,nt,nt,nt,nt,nt
O=C(O)CCN1C(=O)/C(=C\c2ccncc2)SC1=S,13,-1,14,13,2,-2,nt,nt,nt,nt,nt
O=C(O)c1ccccc1CSc1nc2ccccc2[nH]1,47,47,0,70*,3,-22,72*,70*,87*,88*,76*
COc1ccc(NC(=O)Nc2ccccc2C(N)=O)cc1,91*,96*,11,96*,12,45,-2,95*,102*,98*,89*
O=C(Nc1ccc(OC(F)F)c(Cl)c1)c1cccc(OC(F)F)c1,15,27,18,62*,4,10,52*,48,76*,12,65*
O=C(Cc1ccsc1)NNC(=O)c1ccccc1Cl,4,1,4,-7,nt,-3,nt,nt,nt,nt,nt
O=C1NC(=S)S/C1=C\c1ccc2ccccc2c1,88*,10,18,90*,-5,0,26,50*,38,24,21
Cc1cccc(/C=N/NC(=O)c2cc(-c3cccnc3)nc3c2c(C)nn3-c2ccccc2)c1,-9,77*,-171,14,0,13,4,-5,-5,-5,-3
COc1ccccc1[C@@]1(C)ON(c2ccccc2C(F)(F)F)C1=O,-2,-4,3,0,nt,nt,nt,nt,nt,nt,nt
N#Cc1c(/N=C/c2cccs2)sc2c1CCCCC2,92*,97*,28,76*,7,16,91*,94*,96*,87*,48
COc1ccc(NC(=O)CC2Nc3cccc4cccc(c34)NC2=O)cc1 (stereo not given),59*,67*,-64,93*,2,-6,3,4,12,8,2
Cc1ccc2nc(C3CCCCC3)c(Cc3ccsc3)n2c1,nt,nt,-373,nt,nt,nt,nt,nt,nt,nt,nt
Nc1nc(-c2ccccc2)cs1,-15,-13,14,0,5,2,nt,nt,nt,nt,nt
Cc1ccsc1C(=O)NNC(=O)c1ccccc1F,29,58*,1,42,nt,nt,26,27,76*,83*,56*
COc1ccc(-c2cn(Cc3ccc(C(=O)c4ccccc4)cc3)nn2)cc1,77*,64*,nt,79*,-1,-3,14,63*,17,64*,-4
Cc1ccccc1NC(=O)c1cccc(S(=O)(=O)Oc2ccc([N+](=O)[O-])cc2)c1,9,97*,6,-8,0,3,4,2,-1,-1,-2
Cc1ccc(S(=O)(=O)CCC(=O)OCC(=O)NC2CCS(=O)(=O)C2)cc1 (stereo not given),-11,19,3,-12,nt,-2,nt,nt,nt,nt,nt
O=C(c1cc(-c2ccc(O)cc2)on1)N1CCCCCC1,-14,-12,-1,13,12,-6,nt,nt,nt,nt,nt
Cc1cc(C#N)c(C)n1-c1cc(S(=O)(=O)N2CCOCC2)ccc1N1CCCC1,5,3,-8,1,9,11,nt,nt,nt,nt,nt
CN(c1ccc(C(=O)NCCc2ccccc2)cc1)S(C)(=O)=O,-4,55*,10,26,10,2,8,6,56*,69*,40
CCN(CC)S(=O)(=O)c1ccc(N=Nc2c(N)[nH]c(=O)[nH]c2=O)cc1,20,26,43*,52*,9,1,15,11,14,37,2
Cc1ccc(OCCC(=O)NNC(=O)c2ccccc2F)cc1,-9,-7,1,-10,nt,nt,nt,nt,nt,nt,nt
SMILES,SENP8 block-1,SENP7 block,SENP8 block-2,SENP6 inh,HSP90 refold inh,Platelet DG rel,SENP8 confirm,SENP6 confirm,SENP7 confirm,Casp3 SENP sel,SENP luc ctr
Oc1ccc(/C=C/c2ccc3cccc(O)c3n2)cc1Br,92*,88*,-107,97*,-10,13,98*,98*,102*,84*,94*
Fc1ccc(C2=NN(c3ccccc3)C(c3ccco3)C2)cc1 (stereo not given),-6,1,-425,-22,2,-6,nt,nt,nt,nt,nt
O=C(NCc1ccco1)c1cc(-c2ccc3c(c2)OCO3)on1,-6,53*,-24,-14,-4,-3,-1,-6,22,19,-2
CCOC(=O)C(C)On1c(-c2ccccc2)nc2ccc([N+](=O)[O-])cc21 (stereo not given),71*,76*,15,84*,2,0,28,25,66*,59*,61*
O=C1C(C=NCc2ccco2)=C(O)c2ccccc21,-4,7,17,-54,-1,28,nt,nt,nt,nt,nt
COc1ccc(C=Nc2ccc3[nH]ncc3c2)c(O)c1,-7,18,-179,62*,4,1,17,4,10,10,6
O=c1c2ccccc2oc2ccc(-c3ccc4[nH]ccc4c3)cc12,44,48,-81,53*,nt,1,17,36,57*,18,17
O=C(Nc1ccc(Cl)c(Cl)c1)c1ccccc1,84*,80*,8,90*,nt,nt,-26,79*,96*,57*,27
Cc1cc(C)cc(NC(=O)Nc2ccc3c(c2)CCC3)c1,-26,21,3,7,-1,18,nt,nt,nt,nt,nt
COc1ccc(/C=C2\Oc3ccccc3C2=O)cc1,92*,97*,-473,93*,nt,nt,5,94*,101*,94*,88*
O=C(NNC(=S)Nc1ccccc1Cl)c1ccccc1,56*,91*,1,65*,-1,4,16,22,28,28,34
COc1ccc(-c2cnn(-c3ccccc3)c2N)cc1OC,-12,-4,28,-14,-4,1,nt,nt,nt,nt,nt
CC1(C(=O)NCc2ccccc2)CN(S(C)(=O)=O)CC(=O)N1Cc1cccc(C(F)(F)F)c1 (stereo not given),nt,nt,12,nt,nt,nt,nt,nt,nt,nt,nt
COc1ccc(CCC(=O)Nc2sccc2C#N)cc1,80*,87*,nt,86*,-4,2,84*,85*,98*,89*,59*
